Source: PubChem (several laboratories)
HSF1 activator – HSF-1 activators, primary screen, NIH3T3-HGL cells, MG132 stress, luminescence, single point | activation, % at 9 µM | hit rate 1.7% among 300,000 | NIH3T3-HGL HSF-1 luciferase reporter, 8 h; 100% = twice DMSO control signal | AID 504408, 2011;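 active means mean replicate activation of at least 50% with a set share of replicates each reaching 50%; inconclusive means only one of those two conditions met; inactive means mean below 50% and too few replicates reaching it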;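 further: 0% = median of the neutral control wells and 100% = twice that signal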
HSF1 inhib – HSF1 inhibitors in luciferase reporter cells, primary screen, cell-based, NIH3T3, luminescence. NIH3T3-HGL HSE-luciferase, MG132-induced, luminescence 8 h; stronger effect = lower value. hit rate 0.77% among 300,000. activity change, negative = inhibition, % at 7.5 µM (by protocol);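 active means more than half of replicate wells show activity change below -50%, luminescence cut by over half; inconclusive means some wells, but at most half, below -50%; inactive means no replicate well below -50%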;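 further: luciferase reports HSF-1 transcriptional activity via heat shock element; 0% = median of DMSO wells and -100% = zero luminescence signal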
LMP1 NFkB inh – EBV LMP1-driven NF-kappaB luciferase reporter inhibitors, primary screen, cell-based, luminescence, single point; hit rate 0.69% among 350,000; LMP1-induced NF-kappaB luciferase reporter cells; inhibition, % at 12.5 µM; AID 504558, 2011; in the data active means inhibition above about 41%; inconclusive means no clear call, values can overlap the other calls;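 further: 0% = neutral control wells and 100% = reference inhibitor control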
TROY NFkB inh – inhibitors of TROY-driven NF-kB signaling, primary screen, Q293 LMP1-TROYcd cells, NF-kB luciferase, uHTS; Q293 LMP1-TROYcd NF-kB luciferase reporter, 4 h; inhibition, % at 10 µM; hit rate 0.98% among 360,000; AID 1347056, 2019;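 active means compounds whose plate-normalised and pattern-corrected inhibition of the luciferase reporter signal at the single screening dose is 50% or more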
TWEAK Fn14 block – inhibitors of TWEAK-Fn14 signaling, primary screen, luciferase reporter cells, uHTS. AID 1159606, 2016. inhibition, % at 10 µM. TWEAK-stimulated Fn14 reporter cells, luciferase luminescence, 8 h. hit rate 2% among 360,000; in the data active means inhibition above about 50%
LGR2 inh – inhibitors of bursicon-induced LGR2 CRE-luciferase signal, primary screen, cell-based, HEK293, CRE-luciferase reporter, bursicon stimulation. AID 720647, 2013. bursicon-stimulated, 4 h. Drosophila bursicon receptor LGR2 (rickets). inhibition, % at 9.99 µM. hit rate 0.35% among 380,000;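 active means drop in luminescence signal, shown as inhibition above about 50% in the replicate tests, limit read from the data, passing the limit was not always enough; inconclusive means probably only some replicates passing the limit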;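 further: agonist challenge used bursicon conditioned medium at about half maximal strength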
Numbers without * were called inactive. Only some compounds are listed: those with a hit (about 3.6% of all), similar ones and a draw of the others.

`COc1cc(/C=N/NC(=O)c2ccc(COc3cc(C)ccc3C(C)C)cc2)cc(OC)c1O` gave HSF1 activator -22.8, HSF1 inhib -9.8, LMP1 NFkB inh 19.9, TROY NFkB inh 9.0, TWEAK Fn14 block 33.0 and LGR2 inh -40.3.
`Cn1cnc(CCNC(=O)C[C@H]2CC[C@@H]3[C@H](COC[C@@H](O)CN3C(=O)C3CCCC3)O2)c1` gave LGR2 inh 5.4.
For CCc1nn2cc(C(=O)c3cc(Cl)ccc3O)cnc2c1-c1ccc(F)cc1 the results were HSF1 activator -2.2, HSF1 inhib -7.8, LMP1 NFkB inh -0.5, TROY NFkB inh 65.4*, TWEAK Fn14 block 64.3* and LGR2 inh 43.0.
Screening CCCC(=O)Nc1cnc(NC(=O)c2cccc(F)c2)cc1C returned HSF1 activator 5.7, HSF1 inhib 5.6, LMP1 NFkB inh 24.2, TROY NFkB inh 28.9 and TWEAK Fn14 block 65.5*.
Screening CCOC(=O)N1CCN(S(=O)(=O)c2ccc(C)cc2)CC1 returned HSF1 activator 5.0, HSF1 inhib -3.7, LMP1 NFkB inh -5.6, TROY NFkB inh 17.8, TWEAK Fn14 block 77.2* and LGR2 inh -6.3.
CSc1ccc(Cn2c(C)c(C(=O)NCc3ccc(C(C)C)cc3)sc2=O)cc1 was read as TROY NFkB inh 19.8, TWEAK Fn14 block 16.9 and LGR2 inh 11.6.
NC(=O)c1nsc(C(=O)N(c2ccc3c(c2)OCCO3)C(C(=O)NCC2CCCO2)c2ccc(F)cc2)c1N (configuration not stated) was read as HSF1 activator -53.5, HSF1 inhib -53.7*, LMP1 NFkB inh 5.3, TROY NFkB inh 2.5, TWEAK Fn14 block 46.3 and LGR2 inh -8.2.
`Cc1nnc(N(CCC#N)CCC#N)s1` gave HSF1 activator 6.5, HSF1 inhib 2.3, LMP1 NFkB inh 4.4 and TWEAK Fn14 block 84.8*.
Screening CCCN1C[C@@H](C)[C@@H](OC)CN(C)C(=O)c2ccc(NS(=O)(=O)c3ccccc3)cc2OC[C@@H]1C returned LGR2 inh -2.5.
For COc1ccc(NC(=S)N(CCc2c(C)[nH]c3ccc(C)cc23)Cc2cccnc2)cc1 the results were HSF1 activator 22.5, HSF1 inhib 4.7, LMP1 NFkB inh -12.3, TROY NFkB inh -2.3, TWEAK Fn14 block -39.6 and LGR2 inh 9.1.
`COc1ccc(/C=C2\SC(=O)N(CCCC(=O)Nc3cc(Cl)ccc3C(=O)O)C2=O)cc1` gave LMP1 NFkB inh 74.1*, TROY NFkB inh 84.5*, TWEAK Fn14 block 104.0* and LGR2 inh 30.2.
For O=C(C[C@@H]1CC[C@H](NC(=O)c2cnccn2)[C@@H](CO)O1)NCc1ccccc1F the results were LGR2 inh -3.7.
Screening COc1cc(/C=N/NC(=O)Cc2ccccc2)ccc1Oc1ccc([N+](=O)[O-])cc1[N+](=O)[O-] returned HSF1 activator 13.8, HSF1 inhib 8.8, LMP1 NFkB inh -7.0, TROY NFkB inh 20.8, TWEAK Fn14 block 52.1* and LGR2 inh 0.8.
For CCn1c(SCC(=O)c2ccc(Cl)cc2)nnc1-c1ccoc1C the results were HSF1 activator 75.0*, HSF1 inhib 40.3, LMP1 NFkB inh -2.8, TROY NFkB inh -8.6 and TWEAK Fn14 block -1.5.
Screening Nc1ccccc1Nc1ccc([N+](=O)[O-])cc1[N+](=O)[O-] returned HSF1 activator 60.2*, HSF1 inhib 18.3, LMP1 NFkB inh 11.3, TROY NFkB inh -5.0, TWEAK Fn14 block 8.6 and LGR2 inh 10.9.
Screening CCOc1ccc(CN2C(=O)c3ccccc3C2=O)cc1C(=O)NC1CC(C)(C)NC(C)(C)C1 returned LMP1 NFkB inh 71.4*, TROY NFkB inh -13.6, TWEAK Fn14 block 1.1 and LGR2 inh -2.6.
Screening O=Cc1ccc(-c2cccs2)s1 returned LMP1 NFkB inh 75.9*, TROY NFkB inh 3.8, TWEAK Fn14 block -17.9 and LGR2 inh inconclusive.
Screening O=C(NC1CCCCC1)C(c1ccncc1)N(Cc1ccc(F)cc1)C(=O)c1ccccn1 (configuration not stated) returned HSF1 activator 6.5, HSF1 inhib 3.8, LMP1 NFkB inh 0.2, TROY NFkB inh -18.2, TWEAK Fn14 block 5.5 and LGR2 inh 12.1.
Screening COc1ccc(CCNC(=O)CNS(=O)(=O)c2ccc(Cl)cc2)cc1 returned HSF1 activator 40.1, HSF1 inhib 5.5, TROY NFkB inh -7.7, TWEAK Fn14 block -10.9 and LGR2 inh 0.6.
CN(/N=C/c1cc([N+](=O)[O-])ccc1O)c1ccccc1 was read as HSF1 activator 2.5, HSF1 inhib 4.8, LMP1 NFkB inh -7.5, TROY NFkB inh -50.1, TWEAK Fn14 block -54.5 and LGR2 inh -51.8.
For O=S(=O)(NCc1ccccn1)c1ccc2ccccc2c1 the results were HSF1 activator 72.3*, HSF1 inhib 37.5, LMP1 NFkB inh 1.2, TROY NFkB inh -0.5, TWEAK Fn14 block 11.1 and LGR2 inh -9.9.
For COc1cc(NC(=O)c2ccc(C)cc2)c(OC)cc1NC(=O)CN1CCOCC1 the results were HSF1 activator 60.3*, HSF1 inhib 52.1, LMP1 NFkB inh -6.9, TROY NFkB inh -22.6 and TWEAK Fn14 block -13.0.
For O=C(CSc1ccc(-c2ccccn2)nn1)c1ccccc1 the results were HSF1 activator 43.1, HSF1 inhib 9.3, LMP1 NFkB inh -9.1, TROY NFkB inh -28.1, TWEAK Fn14 block -15.5 and LGR2 inh -35.9.
O=C(CCC1CCCNC1)c1ccccc1 (configuration not stated) was read as HSF1 activator -75.3 and HSF1 inhib -70.3*.
Screening C(=NNc1ccc2ccccc2n1)c1ccccn1 returned TROY NFkB inh 83.2*, TWEAK Fn14 block 100.6* and LGR2 inh 98.9*.
For COc1ccc2cc(C(=O)CS(=O)(=O)c3ccccc3)c(=O)oc2c1 the results were HSF1 activator 40.3, HSF1 inhib 25.3, LMP1 NFkB inh 1.1, TROY NFkB inh 46.8, TWEAK Fn14 block 29.4 and LGR2 inh 9.7.
For CO[C@H]1CN(C)C(=O)c2cc(NC(C)=O)ccc2OC[C@H](C)N(C(=O)c2ccncc2)C[C@H]1C the results were LGR2 inh 3.8.
`CCNC(=O)C[C@H]1CC[C@@H]2[C@@H](COc3ccc(NC(=O)Nc4ccc(C)cc4)cc3C(=O)N2C)O1` gave LGR2 inh 1.8.
